Screens (PubChem)
Sampled rows, rich in hits. Any-hit rate of the full collection: about 1.5%.
GALK inh: galactokinase (human) inhibition. P51570. Purified GALK, Kinase-Glo residual ATP luminescence. Potency, µM (titrated, usually from 57.5 µM), without a hit: top-dose activity change, negative = inhibition, most hits filed as inhibitors. 270,000 tested, 0.007% active; note: potency is the fitted concentration of half-maximal effect
Target sequence (P51570 whole entry, looked up): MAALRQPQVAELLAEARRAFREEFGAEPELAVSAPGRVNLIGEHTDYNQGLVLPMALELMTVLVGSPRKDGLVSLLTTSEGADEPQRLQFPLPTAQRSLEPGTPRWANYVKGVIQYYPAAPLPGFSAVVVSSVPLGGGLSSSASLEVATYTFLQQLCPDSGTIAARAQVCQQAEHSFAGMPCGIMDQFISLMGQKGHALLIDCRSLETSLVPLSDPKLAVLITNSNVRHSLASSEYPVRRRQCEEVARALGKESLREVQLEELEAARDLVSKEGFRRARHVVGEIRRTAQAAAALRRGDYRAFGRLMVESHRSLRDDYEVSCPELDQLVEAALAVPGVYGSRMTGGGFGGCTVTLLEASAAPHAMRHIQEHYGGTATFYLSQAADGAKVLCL
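Luminescence from leftover ATP (Ultra-Glo luciferase/luciferin) served as read-out after a 1 h room-temperature reaction of 5 nM GALK with 35 uM ATP and 100 uM galactose.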
Eya2 inh: inhibitors of human Eya2 phosphatase activity. O00167. recombinant Eya2, OMFP fluorescence dephosphorylation (OMFP is methylfluorescein phosphate). Potency, µM (doses to about 76.9 µM), for the others: at the top dose activity, negative = inhibition, most hits filed as inhibitors. 330,000 tested, 0.006% active. AID 488837; note: potency is the fitted concentration of half-maximal effect
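Eya2 protein (added as 0.2 uM solution) was preincubated with compound for 10 min at ambient temperature in 50 mM HEPES pH 7.5, 50 mM NaCl, 5 uM MgCl2, 0.05% BSA, 1 mM DTT. OMFP (added at 50 uM) then reacted 10 min; fluorescence read at 485/525 nm.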
CtBP-E1A inh: inhibitors of CtBP/E1A interaction | AlphaScreen GST-E1A/His-CtBP binding, 1536-well; hits give low values | activity change, % (no concentration beside the values) | 340,000 tested, 0.49% active; in the data active = activity change below about -65%; inconclusive = mostly about -30% to -63%
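Homogeneous bead-based format: GST-tagged E1A captured on glutathione donor beads, His-tagged CtBP on nickel acceptor beads; compounds precede bead addition by 2 h at 37 °C.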
TrxR1 substrate: substrates of rat thioredoxin reductase 1; 390,000 tested, 0.01% active; AID 588456; purified TrxR1 substrate turnover, NADPH consumption readout; Potency, µM (series often up to 114 µM), for the others: top-dose activity change, negative = substrate turnover; O89049; note: potency is the fitted concentration of half-maximal effect; nearly all actives have a fitted effect of over 50% in size
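Rat TrxR1, dispensed at 90 nM, was prereduced with 400 uM NADPH (final) for 5 min at ~22 deg C, then incubated with compound 15 min before 400 uM selenite. A first-read NADPH fluorescence drop versus no-compound background flagged substrates.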
Six1-Eya2 blk: inhibitors of human Six1/Eya2 interaction | Q15475+O00167 | AlphaScreen GST-Six1/His-Eya2 binding, biochemical; hits give low values | activity change, % (concentration not given with the values) | 360,000 tested, 0.56% active | AID 651725; in the data active = activity change below about -65%; inconclusive = mostly about -30% to -63%
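Six1/Eya2 binding was read as AlphaScreen signal after compounds were pinned into GST-Six1 plus His-tagged Eya2 (5X stock 250/500 nM) in pH 8.0 Tris/NaCl/TCEP buffer, beads added, then incubated 1 h, 37 C, dark.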
rTrxR1 inhibitor: rat TrxR1 inhibition; recombinant rTrxR1, NADPH fluorescence consumption, selenite substrate; AID 588453; Potency, µM (titrated, usually from 114 µM), for the others: at the highest dose activity change, negative = inhibition, usual class: inhibitors; 390,000 tested, 1% active; O89049; note: potency is the fitted concentration of half-maximal effect; nearly all actives have a fitted effect of over 65% in size
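Rat TrxR1 (90 nM in the dispensed reagent) was pre-reduced with 400 uM NADPH for 5 min at room temperature, then incubated with compound for 15 min. After 400 uM selenite was added, NADPH fluorescence (Ex 340/Em 450 nm) was followed for 8 min.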
* hit, by the source's call; ? = inconclusive; · = no result given; ! = repeats disagree; [ ] = remark or other dose. Unless noted, calls come from the whole dose curve; as a rule, active = well fitted curve in the direction sought with a large enough effect; inconclusive = small, poorly fitted or top-dose-only effect, or another doubt; inactive = no such curve, though single readings can be large; an effect the other way counts as inactive or inconclusive. % is set by controls: 0 for no effect and ±100 for the full control effect.

SMILES	GALK inh	Eya2 inh	CtBP-E1A inh	TrxR1 substrate	Six1-Eya2 blk	rTrxR1 inhibitor
O=C(c1ccc(F)cc1)C(CN1CCOCC1)c1ccccc1 (stereo not given)	7.2%	-2.5%	-12.4	-10.4%	8.8	56.2µM*
Cc1ccc(NC(=O)CN2C(=O)COc3ccc(S(=O)(=O)N4CCCCC4)cc32)cc1N(C)C	·	·	·	-2.5%	·	3.7%
CCN(CC)CCOC(=O)c1ccc(NC(=O)Cn2ncc3c([nH]c4ccc(C)cc43)c2=O)cc1	·	·	·	-3.8%	·	3.4%
O=C1C(NS(=O)(=O)c2cccs2)=C(N2CCN(c3cccc(C(F)(F)F)c3)CC2)C(=O)c2ccccc21	0.5%	9.0%	-79.7*	-10.1%	-68.1*	?
C[S+](C)CC(=O)c1ccc2ccccc2c1	·	·	·	-3.7%	·	-8.6%
COc1ccc(C(=O)CCS(=O)(=O)c2ccc(C)cc2)cc1OC	-2.1%	-16.9%	-8.3	7.2%	-1.9	2.24µM*
O=[N+]([O-])c1ccc(C2Nc3cccc4cccc(c34)N2)cc1	-1.2%	-1.1%	8.8	-7.0%	-17.5	35.5µM*
CCOC(=O)C1CCN(c2c(C(=O)c3ccc(OC)cc3)cnc3ccccc23)CC1	·	·	·	-1.8%	·	12.0%
Cc1ccccc1NC(=O)CSc1n[nH]c(-c2ccccn2)n1	-1.5%	2.4%	-93.6*	4.8%	-91.7*	15.4%
O=C(Nc1nc(-c2cc3ccccc3o2)cs1)c1ccc(S(=O)(=O)N2CCCC2)cc1	0.7%	0.5%	-15.1	10.7%	-1.5	79.4µM*
O=C(c1ccc(Cl)cc1)C(CN1CCCC1)c1ccccc1 (stereo not given)	2.7%	-0.2%	·	9.1%	1.6	35.5µM*
Cc1cccc(NC(=O)Cn2c(=O)n(Cc3ccc4c(c3)OCO4)c(=O)c3oc4ccccc4c32)c1C	·	·	·	8.5%	·	26.8%
Nc1ncnc2oc(-c3ccoc3)c(-c3ccco3)c12	·	·	·	24.7%	·	50.1µM*
COc1ccc(C(=O)CC(=O)c2ccccc2)cc1	·	·	22.9	-5.9%[57.1 µM]	17.8	14.8%[11.4 µM]
Cc1ccc(C)n1-c1nnc(N2CCCC(C(=O)NCc3cccc(Cl)c3)C2)s1 (stereo not given)	·	·	·	-7.8%	·	?
COc1ccc(CNC(=O)Cc2c(C)c3c(cc(C)c4c(C)c(C)oc43)oc2=O)cc1OC	·	·	·	8.2%	·	18.2%
COC(=O)c1ccc(Oc2nc3c(c(=O)n(C)c(=O)n3C)n2Cc2ccc(Cl)c(Cl)c2)cc1	·	·	·	9.1%	·	13.1%
CC(C)c1nnc(NC(=O)c2nc(S(=O)(=O)Cc3ccccc3F)ncc2Cl)s1	-3.7%	0.4%	-23.0	0.1%	-13.3	50.1µM*
Cc1n[nH]c(=O)nc1N/N=C/c1ccco1	1.9%	-19.5%	?	-4.7%[57.1 µM]	-68.0*	-12.5%[57.1 µM]
COC(=O)c1cscc1S(=O)(=O)Cc1ccccc1	-1.4%	7.2%	·	0.5%	14.5	20µM*
CC(OC(=O)c1ccncc1)C(=O)Nc1cccc([N+](=O)[O-])c1 (stereo not given)	1.4%	6.6%	7.5	-12.2%	10.5	5.8%[57.1 µM]
Cc1cccc(N(C(=O)CNC(=O)c2ccco2)C(C(=O)NC2CCCCC2)c2cccnc2)c1 (stereo not given)	-2.1%	0.1%	3.2	15.6%[0.0914 µM]	0.5	21.0%[57.1 µM]
Cn1nc(-c2ccccn2)nc2c(=O)n(C)c(=O)nc1-2	1µM*	-19.1%	?	35.5µM*	-28.3	?
CCn1nc(C)c(CCN(C)C(=O)Nc2cc(Cl)c(OC)cc2OC)c1C	·	·	·	0.5%[57.1 µM]	·	11.6%[57.1 µM]
O=[N+]([O-])c1cc(S(=O)(=O)N2CCCCCC2)ccc1F	-6.0%	6.0%	-2.4	-6.0%	-11.6	31.6µM*
SMILES	GALK inh	Eya2 inh	CtBP-E1A inh	TrxR1 substrate	Six1-Eya2 blk	rTrxR1 inhibitor
COc1cccc(-c2nc(-c3ccc(-c4ccccc4)nc3OC)no2)c1	·	·	·	47.7%	·	-23.9%
CCOc1ccc(C(=O)NC(=S)Nc2ncccc2C)cc1[N+](=O)[O-]	0.1%	-4.7%	3.4	-1.7%	3.3	4.7%
COc1cc(CN2c3ccccc3C(=O)CS2(=O)=O)cc(OC)c1	·	-7.8%	6.8	5.9%	9.8	?
Nc1ccc(S(=O)(=O)c2cc(O)c3ccccc3c2O)cc1	·	·	-11.2	-9.8%	-13.9	2.82µM*
CCOc1ccc(C2/C(=C(/O)c3ccc(F)cc3)C(=O)C(=O)N2CCCN(C)C)cc1 (stereo not given)	1.0%	8.2%	4.8	4.1%[57.1 µM]	5.1	10.3%[57.1 µM]
Oc1[nH]c2ccccc2c1N=NC(=S)N1CCOCC1	-0.4%	-26.0%	-65.8*	-10.7%	-91.7*	?
Nc1cc(N)cc(N)c1	·	·	·	25.1µM*	·	39.8µM*
CCOc1ccc(CCNC(=O)CCn2c(=O)c3cccn3c3cccnc32)cc1	·	·	·	-6.0%	·	-2.7%
COc1cc(SC#N)ccc1N=Cc1c(C)[nH]n(-c2ccc(C)c(C)c2)c1=O	0.9%	1.8%	?	-4.9%	-65.6*	4.2%
CC(C)Cn1c(SCC(=O)Nc2cccnc2Cl)nnc1-c1ccco1	·	0.6%	1.3	2.8%	-1.8	50.1µM*
Oc1c(C(Nc2ccccn2)c2cccnc2)cc(Cl)c2cccnc12 (stereo not given)	3.0%	7.7%	-88.6*	-7.5%	-90.5*	12.6µM*
Cc1nnc(NC(=O)c2nc(SCc3ccccc3F)ncc2Cl)s1	·	·	·	-4.0%	·	10.4%
Oc1ccc(/C=N/NC(=S)NCCN2CCOCC2)c(O)c1	-1.8%	12.5%	·	-7.6%	-89.6*	-15.1%
CC(Sc1nnc(NC2CCCCC2)s1)C(=O)Nc1ccc2c(c1)C(=O)c1ccccc1C2=O (stereo not given)	2.2%	-3.4%	0.0	-2.4%	-75.2*	10.3%[0.0914 µM]
O=C1N(Cc2cccc(C(F)(F)F)c2)c2ccccc2S(=O)(=O)N1c1cccc(Cl)c1	·	·	·	0.3%[57.1 µM]	·	22.9%[57.1 µM]
COc1ccccc1C(=O)N1CCC(c2c[nH]c3ccccc23)(c2c[nH]c3ccccc23)CC1	·	·	·	-3.0%	·	5.0%
Cc1ccc2[nH]c(=O)c(CN(Cc3ccco3)S(=O)(=O)c3c(C)ccc4nsnc34)cc2c1	-0.4%	11.7%	8.3	12.6%	-1.2	28.2µM*
O=C(c1ccc2c(c1)N(Cc1cccc(Cl)c1)C(=O)c1ccccc1S2(=O)=O)N1CCc2ccccc21	·	·	·	-9.2%[57.1 µM]	·	12.7%[57.1 µM]
O=C(c1nc[nH]c1C(=O)N1CCc2ccccc2C1)N1CCc2ccccc2C1	·	-33.1%	7.7	-6.5%[57.1 µM]	11.2	5.2%[57.1 µM]
Oc1ccccc1C=NNC(=S)Nc1ccc(F)cc1	·	·	-92.2*	8.2%[57.1 µM]	-76.0*	-16.1%
O=C(/C=C/c1ccco1)Oc1ccc(C(=S)N2CCOCC2)cc1	-0.4%	-26.5%	-93.1*	-10.5%	-89.4*	-7.2%[57.1 µM]
COc1cccc(/C=N/N2C(=O)CSC2=S)c1O	·	0.6%	-13.3	-12.8%	-90.1*	17.8µM*
O=C(CSc1nnc(-c2ccccc2Cl)o1)N1CCCc2ccccc21	·	·	·	-7.4%	·	8.7%
O=C(Oc1ccc(C(=S)N2CCOCC2)cc1)c1ccc(Br)cc1	0.7%	13.5%	8.0	6.0%[0.457 µM]	-88.9*	10.0%
